Measurements reported in ChEMBL document CHEMBL4513216, “Probing the Open Global Health Chemical Diversity Library for Multistage-Active Starting Points for Next-Generation Antimalarials” (ACS Infect Dis, 2020).
Hit rate of the full screen: of about 69,000 compounds, about 8,600 (12%) showed an effect of 50% or more. The sample holds strong results, similar compounds and a random draw of the others, so the mix is not that of the screen.

tested on: Plasmodium berghei; test: Screen against P. berghei liver stage (PbLuc), transformed with Luciferase, at 10uM; type: functional, HepG2; conditions: tested at 10 uM

| SMILES | INHIBITION [%] |
| --- | --- |
| COc1ccc(C(=O)C2CCCN(Cc3ccc(C)o3)C2)c(OC)c1 (stereo not given) | 42.9 |
| Cc1nn(CCNC(=O)c2cc(C3CC3)[nH]n2)c(C)c1Cl | -28 |
| COC(=O)c1sccc1S(=O)(=O)N1CCC(Oc2cccnn2)CC1 | 21.6 |
| CNC(=O)C1Cn2ccnc2C2(CCN(Cc3nccs3)CC2)O1 (stereo not given) | 55.5 |
| COc1ncc(Cl)c(NCc2ccc(C(=O)N(C)C)cc2)n1 | 58.9 |
| COCCn1cncc1Cn1ncc2ccccc2c1=O | 13 |
| CCOCCNC(=O)Nc1cccc(-c2nccn2C)c1 | -21.8 |
| CCN1CCN(S(=O)(=O)c2cc(C)c(Cl)cc2Cl)CC1 | 43.5 |
| CC(Cn1cccn1)n1cnc2cccc(F)c2c1=O (stereo not given) | 30 |
| CC1c2cc(F)ccc2CCN1C(=O)c1[nH]c(=O)[nH]c(=O)c1N (stereo not given) | 33.4 |
| COCCN1CCN(CCCS(C)(=O)=O)CC1C (stereo not given) | 25.7 |
| Cc1cccc(I)c1C(=O)NCc1ncc[nH]1 | 8.08 |
| CC(C)CCN1CCC2(CCCN(c3nncs3)C2)C1 (stereo not given) | 4.1 |
| CC(C)NC(=O)N1CCC2(CC1)CC[C@@]1(C(=O)N(C)C)CN(C)C[C@@H]21 | 67.5 |
| O=C(CCSc1ccccc1F)NCc1cccnc1 | -0.514 |
| CCn1ncc(S(=O)(=O)N[C@@H]2CCC[C@@H](n3ccnc3)[C@@H]2O)c1C | 28.7 |
| Cc1nc(CN2C[C@@H]3CN(C(=O)c4ccco4)C[C@@H]3C2=O)cs1 | 40.4 |
| CC(=O)N1CC(=O)N(c2ccsc2)CC12CCN(Cc1ccccn1)C2 (stereo not given) | -2.17 |
| Cc1ccc(F)cc1C(=O)N1CCN(S(C)(=O)=O)[C@@H](C)C1 | -2.23 |
| COCCCC1(C(=O)O)CCCN(Cc2cc3c(cc2C)OCCO3)C1 (stereo not given) | -31.4 |
| COCCN(C)CC(=O)N1CCCC2(CCC(=O)N(CC3CC3)C2)C1 (stereo not given) | 29.4 |
| Cc1cc(N2CCC(O)(CN(C)C(=O)CCCN)C2)c2cnccc2n1 (stereo not given) | -16.8 |
| CCCc1nc(NCC(=O)N2CCOCC2)c2c(n1)c(C)nn2CC | 45.8 |
| CN1CC(=O)N(C2CCNCC2)Cc2c(NC3CCC3)ncnc21 | -13 |
| CC(C)NC(=O)N1CCC2(CC1)NC(=O)CC2c1ccncc1 (stereo not given) | -3.51 |
| CCc1csc(C2CCCN(C(=O)c3ccccn3)C2)n1 (stereo not given) | 14.1 |
| O=S1(=O)NCC2(CCN(Cc3ccc(Cl)s3)C2)Oc2ncccc21 (stereo not given) | 30 |

| SMILES | INHIBITION [%] |
| --- | --- |
| CC1CCCCN1C(=O)c1nc2c(n1C(C)C)CCN(C(=O)C1CC1)C2 (stereo not given) | -0.554 |
| Cc1oc(C(=O)O)cc1S(=O)(=O)Nc1cc(Br)ccc1Cl | 38.8 |
| O=C(c1cn(-c2ccccc2Cl)nn1)N1CCSCC1 | -28.8 |
| O=C(NCc1cncc2c1CCN(C1CCOCC1)C2)c1ccno1 | 34.5 |
| O=C(c1ccccc1)N1CCOC2(CCN(Cc3cccs3)CC2)C1 | -11 |
| Cn1cnc(S(=O)(=O)N2CCCCc3ccccc32)c1 | -0.613 |
| CCOCCOC(C)C(=O)Nc1ccc2ccn(CC(=O)NC)c2c1 (stereo not given) | 13.9 |
| CCCc1nc(N2CC[C@@H](c3ccc4ccccc4c3)[C@H](O)C2)no1 | 36.7 |
| CCOc1cccc2c1OCC(=O)N(c1ccc(N(C)C)cc1)C2 | 45.5 |
| Cc1c2ncn(CC(=O)NC(C)C)c(=O)c2nn1C | 48.5 |
| CCc1ccc(CCC(=O)NCc2nnc[nH]2)cc1 | 24.5 |
| CC(C)N(C)CC(=O)Nc1ccc(-n2ccc(C(N)=O)n2)cc1 | 49.3 |
| CN(Cc1ccc(F)cc1)C(=O)Cn1nc(-c2ccc(F)cc2)oc1=O | 1.58 |
| COCC(NC(=O)c1cn(-c2cccc(Cl)c2F)nn1)C1CC1 (stereo not given) | 51.2 |
| Cc1nc(CN2CCCC(NCCCc3ccccc3)C2)no1 (stereo not given) | -7.31 |
| CCCc1nc(C(C)(C)NC(=O)C2CC(=O)N(CCOC)C2)no1 (stereo not given) | -3.2 |
| COCCOCC(=O)N1C[C@@H]2CC[C@H]1CN(C1Cc3ccccc3C1)C2 | -62.1 |
| Cc1c(I)cccc1C(=O)NCc1nnc[nH]1 | 51.5 |
| CCOCCC(=O)NCC(C)c1ccsc1 (stereo not given) | 32 |
| Cc1cnc(CNC(=O)N(CCCO)C2CCc3ccccc32)s1 (stereo not given) | 38.5 |
| CCc1nc(CN2CCC(C(=O)N(C)C)CC2)cs1 | 11.8 |
| CN(C)c1nc(N)nc(CN2CCCC(c3ccccc3)CC2)n1 (stereo not given) | 57.8 |
| O=C(O)C1(Cc2ccccc2F)CCCN(c2ncnc3[nH]ccc23)C1 (stereo not given) | 23.5 |
| Fc1cnc(N2CCC3(CC2)CN(Cc2cccs2)CCO3)nc1 | 60.3 |
| CCN(CC)C(=O)CNC(=O)N1CCC(c2ccccc2)C1 (stereo not given) | 43.7 |
| Cc1ccc(C(CNCc2cnn(C(C)C)c2)N2CCOCC2)s1 (stereo not given) | -48.2 |
| Cn1cc(CN2CCC(F)(F)C3(CCN(c4ncccn4)C3)C2)cn1 (stereo not given) | 9.51 |

| SMILES | INHIBITION [%] |
| --- | --- |
| CN(C)C(=O)N1CCC2(CC1)CN(CC1CC1)CC21CCNC1=O (stereo not given) | -63.9 |
| CCn1ncc2c(C(F)F)cc(-c3ccn(C)n3)nc21 | 8.05 |
| Cc1ncccc1NC(=O)C1=NOC2(CCN(Cc3nccs3)C2)C1 (stereo not given) | 9.1 |
| CCNc1cc2c(nn1)CCN(C(=O)c1cc3ccccc3o1)C2 | 17.4 |
| COc1ccnc(N2CCN(C(=O)c3csc(C)n3)CC2)n1 | -12.6 |
| CCN1CCN(S(=O)(=O)c2cc(Cl)c(Cl)cc2C)CC1 | 61.8 |
| COc1ccc(CC(=O)N2Cc3nccn3CC(CN(C)C)C2)cc1 (stereo not given) | 6.72 |
| O=C(Nc1ccccc1)N1CCc2nc(C(=O)N3CCCC3)sc2CC1 | 89.1 |
| C=c1ccoc1=C1NN=C(CNC2CCCN(c3cccnn3)C2)O1 (stereo not given) | 56.05 |
| O=C(c1ccsc1)N1CCc2c(COCC3CC3)cncc2C1 | 39.8 |
| CCN1CCN(S(=O)(=O)c2cc(C)c(C)cc2Br)CC1 | 66.5 |
| CCO[C@H]1CC[C@H]2[C@H]1OCCN2CCOCc1ccccc1 | 4.98 |
| COc1ccc(C(=O)C2CCCN(Cc3cc(C)n[nH]3)C2)c(OC)c1 (stereo not given) | 68.5 |
| CCOCC(=O)Nc1ccc(-n2ccc(C(N)=O)n2)cc1 | 10.8 |
| OCC1(Cc2ccccc2F)CCCN(c2ccc3ccccc3n2)C1 (stereo not given) | 89.9 |
| CCNc1cc2c(nn1)CCN(C(=O)c1cc3cc(C)ccc3o1)C2 | 68.8 |
| c1cnnc(N2CCCC(NCc3nc(C4CC4)no3)C2)c1 (stereo not given) | 58.5 |
| CC(C)n1c(C(=O)N2CCCC2)nc2c1CCN(C)C2 | 9.79 |
| CC(C)CN1CCC2(C1)CN(S(=O)(=O)c1cn(C)cn1)C2 | 35.8 |
| COc1ccccc1CN(CC1CCCO1)C(=O)c1ccc(F)cn1 (stereo not given) | 5.23 |
| CCOCC1CN(S(=O)(=O)N(C)C)Cc2cnn(CC)c21 (stereo not given) | 29 |
| c1cnnc(N2CCCC(NCc3nc(-c4cccs4)no3)C2)c1 (stereo not given) | 60.3 |
| COCC(C)(C#N)NC(=O)c1cn(-c2cccc(Cl)c2F)nn1 (stereo not given) | 55.6 |
| Cc1cnn(CCNCc2ccc(OCc3cscn3)cc2)c1 | 85.1 |
| Cc1nccn1C1CCCN(C(=O)c2cccc(S(C)(=O)=O)c2)C1 (stereo not given) | 19.5 |
| Cc1ccc(C(=O)NCc2ccc(N3CCCC(C(N)=O)C3)cc2)o1 (stereo not given) | 29.7 |
| CN(Cc1cccnc1)[C@@H]1CN(Cc2ccccn2)[C@@H]2CCCO[C@H]12 | 30.3 |

| SMILES | INHIBITION [%] |
| --- | --- |
| CCN1CCC(N2CCC(c3nc(C)cc(C)n3)C2)CC1 (stereo not given) | 23.9 |
| CN(C)c1nc(N)nc(CN2CCCC2c2cccs2)n1 (stereo not given) | 70 |
| c1ccc([C@@H]2CN(Cc3cccnc3)C[C@H]2c2cc[nH]n2)cc1 | 27.2 |
| Cc1cccc(CNC2CC(=O)N(CCc3cccc(Cl)c3)C2)n1 (stereo not given) | -13 |
| COc1cc(-c2nc3c([nH]2)CCCNC3=O)cc(OC)c1OC | -34.8 |
| O=C(c1cnn2c1OCCC2)N1CCC2(CC1)OCCO2 | -14.2 |
| N#Cc1cccc(N2CCCC(CO)(Cc3ccccc3F)C2)n1 (stereo not given) | 23.5 |
| CC(NC(N)=O)C(=O)N(C)CCCc1cc(-c2ccccc2)no1 (stereo not given) | 0.375 |
| O=C(c1cscn1)N1CCc2c(COCC3CC3)cncc2C1 | 58.4 |
| CC(C)(O)CCc1ccc(C(=O)N2Cc3cnn(CCO)c3C2)cc1 | 73 |
| CCc1cc(CNC(=O)NCc2ccc(N3CCCCC3)cc2)on1 | 51.1 |
| CC1(C)CN(C(=O)Nc2ccc(Cn3cccn3)cc2)CCO1 | 49.9 |
| COc1ccc(C(=O)C2CCCN(Cc3ccccc3O)C2)c(OC)c1 (stereo not given) | -20.5 |
| O=C(Cn1nc(-c2ccc(F)cc2)oc1=O)NCc1ccccc1F | -69.9 |
| Fc1cnc(N2CCC3(CC2)CN(Cc2ccccn2)CCO3)nc1 | -3.51 |
| Cc1ccc(N2CCC3(CN(Cc4cccs4)CCC3(F)F)C2)nn1 (stereo not given) | 61.3 |
| Cc1c2ncn(CC(=O)N(C)C)c(=O)c2nn1C | 0 |
| Cc1cc(C)n(CC2CN(CCOc3ccccc3C#N)CCO2)n1 (stereo not given) | -10.6 |
| Cc1cnn(C2CN(CCCOc3ccc(C#N)cc3)C2)c1 | 49 |
| O=C(c1cn(-c2cccc(Cl)c2F)nn1)N1CCCSCC1 | -134 |
| Cc1cccc(N2CCC(N3CCC4(CCCNC4=O)C3)CC2)c1C (stereo not given) | 32.7 |
| CNC(=O)c1sc2ccccc2c1CC1CCCN1Cc1cnc(C)s1 (stereo not given) | 24.69 |
| CC[C@H](C)[C@@H](CO)NC(C)Cc1ccc(C)cc1 (stereo not given in full) | 41.7 |
| O=C(C1CCOCC1)N(CCc1ccccc1)C1CCOC1 (stereo not given) | -5.33 |
